Drawing on PubChem BioAssay (NCI), this text covers growth for 40 molecules.

This is part of a sample that, as a whole, favours compounds with a hit. Of some 83,000 tested, about 20% had one in any assay.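 Interpretation: 100, growth as untreated; towards 0, rising growth inhibition; 0, no net growth; 0 to -100, cell death. Compounds scoring below 10 were considered active.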 Activity calls are given as the source filed them.

The test has as its system SK-MEL-2 melanoma. Put plainly: NCI-60 one-dose screen, 48 h (100 = growth as untreated, 0 = no growth, -100 = all killed). To be noted: 10 µM.
Regarding `CCc1ccc(-c2ccc(-n3nc(C)c4c(N)nc(Cc5ccccc5)nc43)cc2)cc1`, the growth is 36% (inactive). On to `O=C(Nc1ccc(F)cc1)c1cc2ccccc2cc1O`, for which the growth was 84.7% (inactive). As for `Nc1nccc(OCCO)n1`, the figure is 99.5% (inactive); as for `O=C(CCCCNC(=O)c1nc(-c2ccccc2)n(-c2ccccc2)n1)NO`, 67.6% (inactive).

For the molecule `COc1cc(-c2nn(-c3ccc(NC(=O)NCCNS(=O)(=O)c4ccc(F)cc4)cc3)cc2-c2ccncc2)ccc1Cl`, the growth was 8.8% (active). As for `O=C(Nc1ccc2c(O)cc(S(=O)(=O)O)cc2c1)c1ccc([N+](=O)[O-])cc1`, the figure is 102% (inactive); as for `COC(=O)C1(O)NC(=C(C#N)C#N)C(C#N)=C1C(=O)c1ccc(OC)c(OC)c1` (stereo not given), 104% (inactive). Turning to `C=CCn1c(SCC(=O)Nc2ccc(C(=O)/C=C/c3ccc(OC)cc3)cc2)nnc1-c1ccc(OC)c(OC)c1`, the growth is 89.3% (inactive). For `COc1cc(NC(=O)Nc2cnc(Nc3ccc(N4CCOCC4)cc3)nc2Oc2cccc(OC)c2)cc(OC)c1`, the growth is 40% (inactive). As for `O=C(CCl)Nc1ccc(Cc2ccc(NC(=O)CCl)cc2)cc1`, the figure is -20.6% (active); as for `Cc1cc(SCc2ccccc2)nc(N)n1`, 119% (inactive). `Cc1nn(-c2ccc(-c3ccc(OC(F)(F)F)cc3)cc2)c2nc(Cc3ccccc3)nc(N)c12`: the growth was 87.6% (inactive). As for `O=C(Nc1nc(-c2ccccc2)nc2c1sc(=S)n2-c1ccccc1)C(F)(F)F`, the growth is 104% (inactive). On to `S=c1cnc2ccccc2[nH]1`, for which the growth is 95.6% (inactive).

For the molecule `O=C(CSc1nnc(-c2ccc(Cl)cc2)o1)Nc1ccc(C(=O)/C=C/c2ccc(Cl)cc2)cc1`, the growth is 101% (inactive). With `CN(C)CCN(Cc1ccccc1)c1ccc2ccccc2n1`, the growth is 103% (inactive). As to `CCN(CC)CCOc1cccc2c1C(=O)c1cccc(OCCN(CC)CC)c1C2=O`, the growth is 32.1% (inactive). `O=C(NCCCNS(=O)(=O)c1ccc(Cl)cc1)Nc1ccc(-n2cc(-c3ccncc3)c(-c3ccc(Cl)c(O)c3)n2)cc1`: the growth was 43.4% (inactive).

As to `C1CN(CC2CCC(CN3CCOCC3)O2)CCO1` (stereo not given), the growth is 107% (inactive). Turning to `NC(N)=N/N=C(\c1ccccc1)C(O)c1ccccc1` (stereo not given), the growth was 101% (inactive).

Turning to `N#CC1=C(N)Oc2cc(N)ccc2C1c1cccnc1` (stereo not given), the growth is 97.4% (inactive). As for `CCOC(=O)c1cc(C(=O)c2cc(OC)cc(OC)c2)n2nc(C)ccc12`, the figure is 15.9% (inactive); as for `COc1cc(C)ccc1Oc1nc(Nc2ccc(N3CCOCC3)cc2)ncc1NC(=O)Nc1cc(C(F)(F)F)cc(C(F)(F)F)c1`, 88.6% (inactive). In the case of `COc1ccc(/C=C2\CCCC3C2=Nc2ccccc2NC3c2ccc(OC)cc2)cc1` (stereo not given), the growth was 92% (inactive). Take `CCN(CC)CC(=O)N(CC)c1ccc(C)c(Cl)c1`: the growth is 99.5% (inactive).

On to `O=C(CC(CC(=O)c1ccccc1)c1ccccc1O)c1ccccc1`, for which the growth is 91.3% (inactive). To `C=C(C)[C@@H]1CC[C@]2(COCCC#N)CC[C@]3(C)[C@H](CC[C@@H]4[C@@]5(C)Cc6c([nH]c7ccccc67)C(C)(C)[C@@H]5CC[C@]43C)[C@@H]12` belongs 110% (inactive). On to `Fc1ccc2[nH]cc(-c3nc(-c4ccsc4)cs3)c2c1`, for which the growth is 87.9% (inactive).

`COc1cc(-c2nn(-c3cccc(NC(=O)CCN4CCN(Cc5ccccc5)CC4)c3)cc2-c2ccncc2)ccc1Cl`: the growth was -31.2% (active). For the molecule `Cc1cc(=O)n2nnc3cc(Cl)c(Cl)cc3n12`, the growth was 102% (inactive). Consider `O=C(/C=C/C=C/c1c(C2CC2)nc2ccccc2c1-c1ccc(F)cc1)c1cccs1`, for which the growth is -76.5% (active). To `CC(=O)[C@H]1CC[C@]2(C)[C@@H]1CC[C@@H]1[C@@]3(C)CC(CCC#N)(CCC#N)C(=O)C(C)(C)[C@@H]3CC[C@]12C` belongs 102% (inactive); to `CCNCC(=O)Nc1ccc(C(=O)OCC)cc1`, 102% (inactive).

On to `S=C(NCc1ccccc1)NCc1ccccc1`, for which the growth was 97.9% (inactive). To `NNC(=O)Oc1c(Cl)cc(Cl)cc1[N+](=O)[O-]` belongs 103% (inactive). As to `CN1CCN(CCC(=O)Nc2cccc(-n3cc(-c4ccncc4)c(-c4ccc(Cl)c(O)c4)n3)c2)CC1`, the growth was 34.5% (inactive). As for `O=S(=O)(O)c1cccc(Nc2ccc3ccccc3c2)c1`, the growth was 93.7% (inactive). As for `CCN(CC)CCOc1ccc2c(c1O)C(=O)c1ccccc1C2=O`, the figure is 88.1% (inactive). With `S=C(SSC(=S)N(c1ccccc1)c1ccccc1)N(c1ccccc1)c1ccccc1`, the growth was 95.1% (inactive). With `CN1CCN(CC(=O)Nc2cccc(-n3cc(-c4ccncc4)c(-c4ccc(Cl)c(O)c4)n3)c2)CC1`, the growth was 28.2% (inactive).
